The results in this text go back to PubChem BioAssay (NCATS).

Inconclusive results are not listed. A number with no mark means an inactive call. Calls of active or inactive are those of the source. Calls follow the shape of the dose curve; as a rule, active = well fitted inhibition curve with a large enough effect; inconclusive = small, poorly fitted or top-dose-only effect; inactive = flat fitted curve, though single readings scatter.
Potency is read from the fitted curve at half-maximal effect.

In this assay the test system is Zika virus NS2B-NS3 protease. The experiment in a line: Primary screen GU AMC qHTS for Zika virus inhibitors (AID 1347154). Also: nearly all actives have a fitted effect of over 70% in size.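 As to activity change, negative = inhibition: 0% = no-inhibitor control and -100% = no-enzyme control.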 Conditions: Zika NS2B-NS3 unlinked protease, AMC fluorogenic substrate; series mostly up to 54.1 µM; activity change, negative = inhibition: at the top concentration. The essentials:
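Fluorogenic AMC-substrate cleavage by noncovalent NS2B-NS3 protease complex (25 nM, pH 8.0 Tris buffer with Tween 20) followed for 15 minutes at room temperature (~20% conversion). Percent inhibition from ex340/em450 signal change, fitted by 4-parameter Hill equation.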
In general terms: qHTS replaces the single test concentration by a dilution series.
As for `CCCCC(CC)COC(=O)/C=C/c1ccc(OC)cc1` (centres undefined), the “activity change, negative = inhibition” value was -3.19%. Still for that read-out and setting: then `O=C1c2cccc3c2[C@H](CCC3)CN1[C@@H]1CN2CCC1CC2`, with -4.94%; and `O=C(CCN1CCN2CCCC2C1)N1c2ccccc2Sc2ccc(Cl)cc21` (centres undefined), with -0.561% [at 25.8 µM]. Same read-out and setting: the figure for `CCCCNc1ccc(C(=O)OCCOCCOCCOCCOCCOCCOCCOCCOCCOC)cc1` is -0.602%. Still for that read-out and setting: then `COc1cc(N)c(Cl)cc1C(=O)NC1CCN(Cc2ccccc2)CC1`, with -5.36%; and `O=S(=O)(O)c1ccc(O)cc1`, with 4.73%; and `NS(=O)(=O)c1ccc(Cl)c(S(N)(=O)=O)c1`, with -0.458%. In the case of `CCCCCCCC/C=C\CCCCCCCCN`, the “activity change, negative = inhibition” value was -2.73%. `CCCCCCCCCCCCCCC[C@H](O)[C@@H](N)CO`: the Potency entry was “inactive”.

Consider `CCCCC(CC)CN1CN(CC(CC)CCCC)CC(C)(N)C1` (centres undefined), for which the “activity change, negative = inhibition” value is 5.67%. For `C#C[C@]1(O)CC[C@H]2[C@@H]3CCC4=Cc5oncc5C[C@]4(C)[C@H]3CC[C@@]21C`, the “activity change, negative = inhibition” value is -4.24%. Same read-out and setting: then `CC(C)CCCC(C)N` (centres undefined), with -4.32%; and `COc1ccc(CN(CCN(C)C)c2ncccn2)cc1`, with -0.0404%; and `O=C(N/N=C/c1ccc([N+](=O)[O-])o1)c1ccc(O)cc1`, with -7.08%. For the compound `CCc1nn(CCCN2CCN(c3cccc(Cl)c3)CC2)c(=O)n1CCOc1ccccc1`, the Potency result is “inactive”.

Regarding `Cc1cccc(C)c1NC(=O)CN1CCCCCC1`, the “activity change, negative = inhibition” value was -2.39%. Take `CCOc1ccc(NC(C)=O)cc1`: the “activity change, negative = inhibition” value is 2.5%. Still for that read-out and setting: the figure for `CCCCOC(=O)CC(CC(=O)OCCCC)(OC(C)=O)C(=O)OCCCC` is -7.46%; for `CCOCCn1c(N2CCCN(C)CC2)nc2ccccc21` it is 5.41%; for `CC(=O)NCCCCCC(=O)O` it is 2.43%. With `C#C[C@]1(O)CC[C@H]2[C@@H]3CCC4=CC(=O)CC[C@@H]4[C@H]3CC[C@@]21CC`, the “activity change, negative = inhibition” value is -1.04%. Same read-out and setting: the figure for `O=C1C(O)=C(O)C(=O)C(O)=C1O` is -2.72%; for `N=C(N)N1CCc2ccccc2C1` it is 1.62% [at 4.99 µM]; for `c1ccc(CC2=NCCN2)cc1` it is -3.38%. Still for that read-out and setting: the figure for `C[C@H]1[C@H]2CC[C@H]3[C@@H]4CC=C5C[C@@H](N(C)C)CC[C@]5(C)[C@H]4CC[C@]23CN1C` is 3.6%. With `CN1CCN(c2cc3c(cc2F)c(=O)c(C(=O)O)cn3-c2ccc(F)cc2)CC1`, the “activity change, negative = inhibition” value is -12.3%.

For `COc1ccc2c(c1)c1c3n2CCN(C)C3=NCC1`, the “activity change, negative = inhibition” value is -4.66%. Consider `CN(CCCN1c2ccccc2CCc2ccccc21)CC(=O)c1ccc(Cl)cc1`, for which the Potency result is “inactive”. In the case of `CCC(Cc1c(I)cc(I)c(N)c1I)C(=O)O` (centres undefined), the “activity change, negative = inhibition” value was -8.93%. Take `Clc1cccc(C(c2ccc3nc[nH]c3c2)n2ccnc2)c1` (centres undefined): the “activity change, negative = inhibition” value was 1.16%. On the same count and under the same terms, the figure for `COc1ccc(C(=O)c2ccccc2O)c(O)c1` is -9.62%; for `OC[C@H]1O[C@@H]2O[C@H]3[C@H](O)[C@@H](O)[C@@H](O[C@H]4[C@H](O)[C@@H](O)[C@@H](O[C@H]5[C@H](O)[C@@H](O)[C@@H](O[C@H]6[C@H](O)[C@@H](O)[C@@H](O[C@H]7[C@H](O)[C@@H](O)[C@@H](O[C@H]8[C@H](O)[C@@H](O)[C@@H](O[C@H]1[C@H](O)[C@H]2O)O[C@@H]8CO)O[C@@H]7CO)O[C@@H]6CO)O[C@@H]5CO)O[C@@H]4CO)O[C@@H]3CO` it is 3.31%.

In the case of `CC(=O)O[C@]1(C(C)=O)CC[C@H]2[C@@H]3C=C(Cl)C4=CC(=O)CC[C@]4(C)[C@H]3CC[C@@]21C`, the “activity change, negative = inhibition” value is -9.07%. With `NCCNc1cccc2ccccc12`, the Potency was 14.4 µM (active). The same measure, in the same setting: then `CN1CCC[C@@H]1CCO[C@](C)(c1ccccc1)c1ccc(Cl)cc1`, with “inactive”; and `COP(=O)(OC)OC(c1ccc(Cl)cc1)P(=O)(OC)OC` (centres undefined), with “inactive”. Still for that read-out and setting: then `CN1CCN(C2=Nc3cc(F)ccc3Cc3ccccc32)CC1`, with “inactive”. For the compound `O=C(Nc1ccc([N+](=O)[O-])cc1)Nc1ccc([N+](=O)[O-])cc1`, the “activity change, negative = inhibition” value was -7.28%. Same read-out and setting: then `Cc1cc(CC(=O)O)c(C)n1-c1ccc(Cl)cc1`, with -12.2%.
